# High-throughput results: PubChem, NMMLSC
# Rab7 wt modul: modulators of GTP binding to dog Rab7 wildtype GTPase | AID 758 | actives 0.055% (n = 190,000) | GTP binding activity (percent of control), % at 10 µM | GST-Rab7 beads, fluorescent GTP binding, flow cytometry; actives lie on both sides; untreated = 100%, excess cold GTP = 0%;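 active = fluorescent GTP binding to Rab7 beads changed by at least 20 points from the 100% baseline, either direction, mostly lower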;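 also: median green fluorescence of bound Bodipy-FL-GTP per Rab7 bead population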
# Rac1 wt GTP bind: modulators of human Rac1 wildtype GTP binding; P63000; GST-Rac1 beads, fluorescent GTP binding, flow cytometry; actives lie on both sides; 0 = cold GTP competed, 100 = untreated; GTP binding activity (% of control), % at 10 µM; actives 0.27% (n = 190,000); AID 757;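 active = GTP binding activity at least 20 points away from the 100% control level, either lower or higher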
# HRas wt GTP: modulators of GTP binding to human HRas wildtype. actives 0.14% (n = 190,000). GST-Ras wt beads, Bodipy-FL-GTP binding, flow cytometry; actives lie on both sides. GTP binding activity, % at 10 µM. AID 759. P01112;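 active = GTP binding activity at least 20% away from the 100% baseline, either lowered as inhibitor or raised as activator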;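 also: 0% = unlabeled GTP competition control and 100% = no-compound control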
# Rac1 mut GTP: modulators of GTP binding to human Rac1 activated mutant. P63000. GST-Rac1 activated beads, fluorescent GTP binding, flow cytometry; actives lie on both sides; 100% means binding = to untreated wells. percent activity (GTP binding), % at 10 µM. actives 0.11% (n = 190,000);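 active = GTP binding at least 20 percentage points away from the 100% baseline, in either direction, so actives lie on both sides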
# Cdc42 wt: human Cdc42 wildtype GTP binding change, either direction | P60953 | percent activity (GTP binding), % at 10 µM | GST-Cdc42 beads, Bodipy-GTP binding, flow cytometry; actives lie on both sides | actives 0.2% (n = 190,000) | AID 761;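 active = percent activity GTP binding at least 20 points away from the 100% baseline, either down as inhibitor or up as activator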;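 also: median bead fluorescence of bound Bodipy-FL-GTP at 100 nM; 0% = excess unlabeled GTP control and 100% = no compound control; below 100% means less GTP binding so inhibitor and above means activator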
# Target sequence (P60953 whole entry, looked up): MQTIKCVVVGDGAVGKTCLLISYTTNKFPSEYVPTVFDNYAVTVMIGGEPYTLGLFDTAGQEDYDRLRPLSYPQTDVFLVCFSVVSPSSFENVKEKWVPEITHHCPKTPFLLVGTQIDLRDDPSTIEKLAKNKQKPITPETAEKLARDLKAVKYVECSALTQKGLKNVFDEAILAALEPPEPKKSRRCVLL
# Rab2 wt GTP: changes GTP binding to wildtype dog Rab2A, up or down | P61105 | GST-Rab2 wt beads, Bodipy-GTP binding, flow cytometry | GTP binding activity, % at 10 µM | actives 0.19% (n = 190,000) | AID 760;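 active = GTP binding activity at least 20 points away from 100%, either lowered or raised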;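 also: 0% = beads with excess unlabeled GTP and 100% = no-compound control corrected for plate trend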
# * hit, by the source's call; [ ] = remark or other dose. Shown are actives, neighbours in structure and some others; about 0.37% of the full set was active somewhere.
SMILES,Rab7 wt modul,Rac1 wt GTP bind,HRas wt GTP,Rac1 mut GTP,Cdc42 wt,Rab2 wt GTP
C/C(=N/NC(=O)c1cccc(N2CCCC2=O)c1)c1ccncc1,111.0,102.0,104.0,98.0,104.0,101.0
Cc1cc(Cl)ccc1OCC(=O)OCC(=O)Nc1ccc(F)c([N+](=O)[O-])c1,89.0,97.0,74.0*,91.0,77.0*,64.0*
NS(=O)(=O)c1ccc(Nc2nc(-c3ccc(O)cc3O)cs2)cc1,87.0,78.0*,78.0*,86.0,77.0*,77.0*
CN1CCN(CCC(=O)N2c3ccccc3Sc3ccc(Cl)cc32)CC1,98.0,102.0,100.0,97.0,104.0,98.0
O=C(Oc1c(Br)cc(C(=S)N2CCOCC2)cc1Br)c1ccc(Cl)cc1,88.0,80.0,80.0,77.0*,75.0*,78.0*
CS(=O)(=O)c1ccc(C(=O)OCc2nnc(-c3ccccc3)o2)cc1[N+](=O)[O-],100.0,89.0,87.0,74.0*,76.0*,85.0
COC(=O)COc1ccc(/C=N/NC(=O)c2ccc(N(Cc3ccccc3)S(C)(=O)=O)cc2)cc1,89.0,76.0*,81.0,88.0,86.0,76.0*
O=C(O)CCC(=O)Nc1ccc(C(=O)OC2CCCCC2)cc1,96.0,97.0,99.0,99.0,97.0,99.0
COc1ccc(OC)c(C(C(=O)NCc2ccco2)N(C(=O)Cn2nnc3ccccc32)C2CC2)c1 (configuration not stated),116.0,130.0*[activator],121.0*[activator],119.0,126.0*[activator],121.0*[activator]
NC(=O)c1ccc(NCCCN2CCOCC2)c([N+](=O)[O-])c1,98.0,101.0,96.0,99.0,97.0,97.0
COc1cc(/C(C)=N/NC(=O)C(O)(c2ccccc2)c2ccccc2)ccc1O,106.0,99.0,100.0,94.0,96.0,99.0
c1ccc(Nc2nc(-c3ccccn3)cs2)cc1,104.0,105.0,102.0,98.0,102.0,101.0
Cc1cc(N=NC(=O)c2ccccc2O)c2ccccc2c1O,91.0,74.0*,83.0,82.0,76.0*,78.0*
Cc1cc(C(=O)OCn2nnc3ccccc3c2=O)c(C)n1-c1ccccc1,92.0,98.0,96.0,94.0,95.0,95.0
CC(=O)c1cccc(CN2CCCC(CCC(=O)NCc3ccc(C)o3)C2)c1 (configuration not stated),97.0,100.0,95.0,95.0,92.0,93.0
Cc1noc(C)c1COc1cccc(C(=O)NCc2ccccc2Cl)c1,67.0*,72.0*,52.0*,74.0*,71.0*,69.0*
